Data taken from PubChem BioAssay AID602144 (Vanderbilt Specialized Chemistry Center, 2011).
Several values for one entry are separate records, joined by “and”; a condition that tells them apart may be missing. Equal values may be shown once. Activity calls are given as the source filed them. Cut-off read from the data, not from the text of the source: active = remaining activity below about 50%; inactive = the rest.

target: Phospholipase D1 (Homo sapiens) (UniProt Q13393); assay: cellular phospholipase D1 activity inhibition – Calu-1 cells, single concentration (AID 602144); conditions: cellular PLD1 activity, stronger effect = lower value;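 note: tested at 200 nM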
Sequence (Q13393 whole entry, looked up): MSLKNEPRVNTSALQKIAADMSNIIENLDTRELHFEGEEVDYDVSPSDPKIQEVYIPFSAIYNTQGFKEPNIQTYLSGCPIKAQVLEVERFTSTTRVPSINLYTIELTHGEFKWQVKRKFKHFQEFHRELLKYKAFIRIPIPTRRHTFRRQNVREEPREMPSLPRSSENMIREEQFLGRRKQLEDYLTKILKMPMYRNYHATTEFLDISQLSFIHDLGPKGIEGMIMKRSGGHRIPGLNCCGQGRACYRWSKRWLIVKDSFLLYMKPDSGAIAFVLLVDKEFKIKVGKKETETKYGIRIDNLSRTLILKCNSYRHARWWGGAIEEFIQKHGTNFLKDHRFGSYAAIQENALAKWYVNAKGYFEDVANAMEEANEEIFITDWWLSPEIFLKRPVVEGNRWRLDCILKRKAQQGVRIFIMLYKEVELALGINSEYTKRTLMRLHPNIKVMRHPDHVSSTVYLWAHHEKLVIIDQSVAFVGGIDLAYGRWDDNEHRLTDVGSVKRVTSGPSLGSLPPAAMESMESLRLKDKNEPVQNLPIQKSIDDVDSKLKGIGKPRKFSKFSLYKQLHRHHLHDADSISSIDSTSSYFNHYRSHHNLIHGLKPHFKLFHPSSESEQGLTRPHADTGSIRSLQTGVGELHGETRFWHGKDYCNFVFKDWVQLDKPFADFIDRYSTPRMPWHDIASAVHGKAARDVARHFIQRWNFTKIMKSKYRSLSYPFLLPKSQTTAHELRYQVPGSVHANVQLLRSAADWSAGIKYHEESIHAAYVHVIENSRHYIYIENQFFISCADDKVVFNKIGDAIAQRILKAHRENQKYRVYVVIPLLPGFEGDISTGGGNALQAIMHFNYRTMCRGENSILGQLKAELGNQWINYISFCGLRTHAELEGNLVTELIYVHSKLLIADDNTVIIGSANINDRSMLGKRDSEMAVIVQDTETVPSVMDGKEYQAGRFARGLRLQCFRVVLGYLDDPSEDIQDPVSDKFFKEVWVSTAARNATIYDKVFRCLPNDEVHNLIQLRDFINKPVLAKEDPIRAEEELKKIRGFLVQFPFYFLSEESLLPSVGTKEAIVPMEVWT
Sequence (Q13393 whole entry, looked up): as above

For `O=C(c1ccc2ccccc2c1)N1CC(N2CCC3(CC2)C(=O)NCN3c2ccccc2)C1`, which remaining activity is on record?
The remaining activity was 82.4% (inactive).

With `C[C@H](CN1CCC2(CC1)C(=O)NCN2c1ccccc1)NC(=O)c1ccc(F)cc1` as the compound, how does the remaining activity read?
The remaining activity was 34.8% (active).

Which remaining activity does the source give for `O=C(NCCCCCCN1CCC2(CC1)C(=O)NCN2c1ccccc1)c1ccc2ccccc2c1` here?
Its remaining activity is 131% (inactive).

For `O=C(Cc1cccs1)NCCN1CCC2(CC1)C(=O)NCN2c1cccc(F)c1`, which remaining activity is on record?
Its remaining activity is 89.8% (inactive).

For `CC(C)[C@@H](CN1CCC2(CC1)C(=O)NCN2c1ccccc1)NC(=O)c1cc2ccccc2[nH]1`, which remaining activity is on record?
The remaining activity was 1.51% (active).

For `O=C(NCCN1CCC2(CC1)C(=O)NCN2c1ccccc1)C1CCc2ccccc2C1` (stereo not drawn), which remaining activity is on record?
Its remaining activity is 103% (inactive) and 104% (inactive).

`O=C(NCCCCCCN1CCC2(CC1)C(=O)NCN2c1ccccc1)c1cnc2ccccc2c1` was tested. Which remaining activity did it give?
Its remaining activity is 122% (inactive).

With `CC(C)[C@@H](CN1CCC2(CC1)C(=O)NCN2c1ccccc1)NC(=O)c1ccc(F)cc1` as the compound, how does the remaining activity read?
The remaining activity was 41.3% (active).

With `O=C(NCCN1CCC2(CC1)C(=O)NCN2c1ccccc1)c1ncc(F)cc1F` as the compound, how does the remaining activity read?
The remaining activity was 125% (inactive).

How did the remaining activity turn out when `Cc1ccccc1C(=O)NCCN1CCC2(CC1)C(=O)NCN2c1cccc(F)c1` was run?
Its remaining activity is 97.2% (inactive).

Which remaining activity does the source give for `C[C@@H](CN1CCC2(CC1)C(=O)NCN2c1ccc(F)c(F)c1)NC(=O)c1cc2cc(F)ccc2[nH]1` here?
The remaining activity was 0% (active).

How did the remaining activity turn out when `O=C(NCCN1CCC2(CC1)C(=O)NCN2c1ccccc1)c1cccc(Cl)n1` was run?
The remaining activity was 132% (inactive).

Which remaining activity does the source give for `O=C(NCCN1CCC2(CC1)C(=O)NCN2c1ccccc1)c1cc2ccccc2s1` here?
Its remaining activity is 50.8% (inactive).

How did the remaining activity turn out when `O=C(NCCN1CCC2(CC1)C(=O)NCN2c1ccc(F)c(F)c1)c1ccc(F)cc1` was run?
Its remaining activity is 101% (inactive).

How did the remaining activity turn out when `O=C(NCCN1CCC2(CC1)C(=O)NCN2c1ccccc1)c1cc2cccnc2s1` was run?
The remaining activity was 51.1% (inactive).

With `O=C(NCCN1CCC2(CC1)C(=O)NCN2c1cccc(F)c1)C1CCCCC1` as the compound, how does the remaining activity read?
Its remaining activity is 102% (inactive).

`CN1CN(c2ccccc2)C2(CCN(CCNC(=O)c3ccc4ccccc4c3)CC2)C1=O` was tested. Which remaining activity did it give?
Its remaining activity is 97.9% (inactive).

How did the remaining activity turn out when `O=C(NCCN1CCC2(CC1)C(=O)NCN2c1ccccc1)C1C[C@H]1c1ccccc1` (stereo partly drawn) was run?
The remaining activity was 138% (inactive).

`O=C(C#Cc1ccccc1)NCCN1CCC2(CC1)C(=O)NCN2c1ccccc1` was tested. Which remaining activity did it give?
The remaining activity was 87.1% (inactive).

`O=C(c1cccc(F)c1)N(CCN1CCC2(CC1)C(=O)NCN2c1cccc(F)c1)C(=O)c1cccc(F)c1` was tested. Which remaining activity did it give?
The remaining activity was 93.5% (inactive).

With `O=C1c2ccccc2C(=O)N1CCN1CCC2(CC1)C(=O)NCN2c1ccccc1` as the compound, how does the remaining activity read?
The remaining activity was 102% (inactive).

Which remaining activity does the source give for `Cc1ccccc1C(=O)N(CCN1CCC2(CC1)C(=O)NCN2c1cccc(F)c1)C(=O)c1ccccc1C` here?
The remaining activity was 105% (inactive).

For `O=C(NCCN1CCC2(CC1)C(=O)Oc1ccccc12)c1cnc2ccccc2c1`, which remaining activity is on record?
The remaining activity was 105% (inactive).
